ELG1 DNA repair = qHTS screen for small molecules that inhibit ELG1-dependent DNA repair in human embryonic kidney (HEK293T) cells expressing luciferase-tagged ELG1; HEK293T ELG1-luciferase reporter, luminescence, 16 h; DNA damage induced by 5-fluorouridine; Potency, µM (titrated, usually from 46.1 µM), inactives show at the top dose activity change, negative = inhibition, actives largely listed as inhibitors; 2.3% of 330,000 active; also: % is scaled to controls: 0 for no effect and ±100 for the full control effect; nearly all actives have a fitted effect of over 55% in size
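HEK293T cells expressing luciferase-tagged ELG1 (2,000/well) received 5-Fluorouridine plus compound or DMSO for 16 hr at 37 °C. Luciferase was read by ONE-Glo luminescence after 30 min at room temperature.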
Rab9 prom act = qHTS Assay for Rab9 Promoter Activators; Huh7 Rab9 promoter-luciferase reporter, luminescence, 24 h; Potency, µM (titrated, usually from 9.22 µM), for the others: top-dose activation, negative = inhibition, hits mostly activators; 2.8% of 320,000 active; AID 485297, 2010; also: % of control where 0% means no effect; nearly all actives have a fitted effect of over 60% in size
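Using Huh7 cells stably transfected with Rab9 promoter–luciferase, compounds were incubated 24 h at 37 °C, 5% CO2; luciferase luminescence was read 10 min after reagent addition.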
FLuc counter = qHTS profiling assay for firefly luciferase inhibitor/activator using purifed enzyme and Km concentrations of substrates (counterscreen for miR-21 project); Potency, µM (doses to about 57.5 µM), inactives show at the top dose activity change, negative = inhibition, usual class: inhibitors; AID 588342, 2011; purified FLuc, Km substrates, luminescence inhibition; 6.9% of 360,000 active; Luciferin 4-monooxygenase (Photinus pyralis), P08659;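 also: plate controls were vehicle for no effect and reference inhibitor for full effect; nearly all actives have a fitted effect of over 55% in size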
Target sequence (P08659 whole entry, looked up): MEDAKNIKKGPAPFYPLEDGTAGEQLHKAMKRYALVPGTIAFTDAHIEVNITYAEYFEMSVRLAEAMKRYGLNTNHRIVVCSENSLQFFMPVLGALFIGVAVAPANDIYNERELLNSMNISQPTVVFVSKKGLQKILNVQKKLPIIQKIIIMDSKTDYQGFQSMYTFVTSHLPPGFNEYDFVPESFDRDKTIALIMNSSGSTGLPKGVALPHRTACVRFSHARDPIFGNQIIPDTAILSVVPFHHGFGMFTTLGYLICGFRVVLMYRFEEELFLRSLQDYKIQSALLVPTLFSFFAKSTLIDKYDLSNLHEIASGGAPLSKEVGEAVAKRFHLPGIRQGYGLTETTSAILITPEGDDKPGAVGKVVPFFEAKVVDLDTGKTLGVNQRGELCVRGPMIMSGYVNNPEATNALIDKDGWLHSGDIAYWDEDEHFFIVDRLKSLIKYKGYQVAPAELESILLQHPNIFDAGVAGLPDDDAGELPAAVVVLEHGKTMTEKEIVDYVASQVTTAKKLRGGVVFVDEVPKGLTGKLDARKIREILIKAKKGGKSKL
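Biochemical qHTS of compounds, final roughly 60 µM downward over six points, against 10 nM purified firefly luciferase using Km concentrations of substrates (10 uM D-luciferin, 10 uM ATP) in Tris acetate pH 7.5 buffer; luminescence output.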
SMN2 splice enh = qHTS Assay for Enhancers of SMN2 Splice Variant Expression | HEK293 SMN2-luciferase splicing reporter, luminescence, 30-36 h | 2.8% of 210,000 active | Potency, µM (highest dose often 46.1 µM), inactives show at the top dose activity change, positive = activation, most hits filed as activators | AID 1458, 2008; also: % of control where 0% means no effect; nearly all actives have a fitted effect of over 55% in size
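HEK293 cells carry an SMN2 […]–luciferase reporter in which exon 7 inclusion puts luciferase in frame. Cells were plated 10-12 h before compound addition, then incubated 30-36 h at 37C. ONE-Glo luminescence was read; sodium butyrate at 4.5 mM final served as control.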
NPC1 promoter act = qHTS Assay for NPC1 Promoter Activators; Huh7 NPC1 promoter luciferase reporter, 24 h; Potency, µM (series often up to 9.22 µM), for the others: at the top dose activation, hits mostly activators; 2.4% of 320,000 active; AID 485313, 2010; also: % of control where 0% means no effect; nearly all actives have a fitted effect of over 60% in size
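NPC1 promoter–luciferase Huh7 cells; 24 h compound; luminescence.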
ELG1 genotoxic = qHTS screen for small molecules that induce genotoxicity in human embryonic kidney (HEK293T) cells expressing luciferase-tagged ELG1; HEK293T ELG1-luciferase reporter, luminescence, 16 h; Potency, µM (doses to about 46 µM), for the others: top-dose activity change, positive = activation, actives largely listed as activators; 1.3% of 330,000 active; AID 504466, 2011; also: % of control where 0% means no effect; nearly all actives have a fitted effect of over 60% in size
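DMSO vehicle served as control against compound-treated ELG1-luciferase HEK293T cells; exposure lasted 16 hr at 37 °C and 5% CO2, followed by ONE-Glo luminescence detection after 30 min.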
Numbers without * were called inactive; ? = inconclusive; . = no result shown; [ ] = dose if it differs, or a comment. Shown are actives, neighbours in structure and some others; about 9.2% of the full set was active somewhere. Calls follow the shape of the dose curve; as a rule, active = well fitted curve in the direction sought with a large enough effect; inconclusive = small, poorly fitted or top-dose-only effect, or another doubt; inactive = no such curve, though single readings can be large; an effect the other way counts as inactive or inconclusive. Potency is read from the fitted curve at half-maximal effect.

SMILES	ELG1 DNA repair	Rab9 prom act	FLuc counter	SMN2 splice enh	NPC1 promoter act	ELG1 genotoxic
COc1ccc(NC(=O)CCc2nnc3ccc(N4CCN(c5cccc(OC)c5)CC4)nn23)cc1	?	-0.8%	-1.7%	.	-10.2%	-8.6%
O=c1[nH]c(=O)c2nc(-c3ccc(Cl)cc3)cnc2[nH]1	?	0.5%	16.9µM*	-4.6%	-2.4%	11.9%
CC(=O)c1ccc(NC(=O)CSc2nnc3ccc(-c4ccc(Br)cc4)nn23)cc1	.	.	3.1%	.	.	.
O=C(Nc1ccc(N2CCOCC2)c(Cl)c1)c1c(F)c(F)c(F)c(F)c1F	-15.5%	-12.8%	-8.5%	?	-15.6%	2.0%
Cc1cccc2sc(NNC(=O)c3cc(=O)c4ccccc4o3)nc12	?	?	4.78µM*	.	?	?
COc1ccc(C)cc1NC(=O)CSc1nc(=O)n(CCCN2CCOCC2)c2c1CCCC2	-11.1%	-1.2%	-1.4%	.	2.1%	8.7%
O=C(Nc1ccc2c(c1)OCO2)Nc1ccccc1F	?	0.501µM*	2.39µM*	.	0.447µM*	0.92µM*
CC(=O)Nc1cccc(/C(C)=N/NC(=S)NC(C)C)c1	?	29.0%	23.9µM*	23.6%	15.5%	3.8%
Cc1ccc(-c2cc(-c3ccccc3C)[nH]n2)c(O)c1	?	3.55µM*	10.7µM*	-40.8%	3.98µM*	?
O=C(Nc1ccon1)c1csc2ccccc12	-3.3%	-1.9%	-10.3%	?	3.7%	-0.1%
COC(=O)c1c(C)oc(C)c1S(=O)(=O)NCc1ccco1	9.3%	0.3%	1.6%	.	1.6%	0.4%
COc1cccc(C(=O)Nc2ccc(NC(=O)c3ccco3)nc2)c1	?	4.47µM*	21.3µM*	?	?	19.0%
N/C(=N\OC(=O)c1ccc(Br)cc1)c1cccc([N+](=O)[O-])c1	?	27.8%	0.849µM*	.	?	?
CC1(C)NC(=O)N(CCOCCOc2ccc3ccccc3c2Br)C1=O	?	9.4%[1.84 µM]	?	6.7%	19.0%	?
C=CCSc1nc2c(cnn2-c2ccccc2)c(=O)n1N	?	1.41µM*	8.49µM*	.	1.41µM*	?
Cc1cc(C)nc(SCC(=O)c2ccc(F)cc2)n1	20.7%	20.8%	-13.1%	.	9.1%	7.8%
CCN(Cc1ccccc1)S(=O)(=O)c1cc(C(=O)NC(C)C2CC3CCC2C3)ccc1OC (stereo not given)	6.51µM*	-11.0%	3.2%	-45.0%	-8.4%	-4.3%
COc1ccc(/C=N/Nc2nc(-c3ccc(C)cc3)c(NC(C)=O)s2)cc1	24.8%	-2.2%	5.36µM*	.	10.4%	7.1%
COc1cccc(COC(=O)C2CCN(S(=O)(=O)c3ccc(C)cc3C)CC2)c1OC	-13.0%	1.2%	2.9%	.	-8.3%	-0.8%
NC(=O)c1ccccc1NC(=O)Nc1cccc(Cl)c1	8.5%	-7.6%	15.1µM*	11.9%	0.6%	8.2%
CCOc1ccc(/C=C2\SC(=S)N(CC(=O)N(CCO)C(C)(C)C)C2=O)cc1	-16.8%	-2.1%	12µM*	-15.4%	0.3%	-7.8%
CC(C)C(OC(=O)CN1C(=O)COc2ccccc21)C(=O)NC1CCCC1 (stereo not given)	-21.7%	3.7%	2.8%	-13.1%	1.1%	-0.2%
COc1ccc2[nH]c(C(=O)Nc3ccc(F)cc3Br)cc2c1	0.3%	-2.7%	-12.1%	.	-29.3%	0.4%
O=C(NN1CCCCC1)c1cccc(COc2ccc(Cl)cc2)c1	?	3.55µM*	4.78µM*	14.1µM*	?	?
COc1ccccc1OCC(=O)Nc1ccc2c(c1)OCCO2	?	?	16.9µM*	.	?	?
SMILES	ELG1 DNA repair	Rab9 prom act	FLuc counter	SMN2 splice enh	NPC1 promoter act	ELG1 genotoxic
CCOCc1cc(CN2CCC(CCC(=O)NC3CC3)CC2)ccc1OC	10.5%	1.1%	-1.1%	.	-2.1%	-3.0%
Cn1cc(CCCC(=O)NCc2ccc(F)cc2)c2ccccc21	1.4%	-1.2%	2.9%	.	2.7%	-3.5%
O=C(/C=C/c1ccc2c(c1)OCO2)c1ccco1	?	?	2.13µM*	2.5%	25.9%	?
Cc1cc(C)c(S(=O)(=O)N/N=C/c2ccc3c(c2)OCO3)c(C)c1	2.0%	-0.5%	1.1%	.	-3.0%	1.1%
Cc1ccc(C)c(/C=C2\N=C(c3ccccc3F)OC2=O)c1	-10.2%	6.1%	?	.	-8.0%	1.7%
O=C(CCC(=O)n1ncc2ccccc21)N1CCCCC1	?	2.9%	?	.	0.8%	0.5%
COc1ccc2oc(=O)c(-c3nc(C)cs3)cc2c1	?	2.82µM*	?	14.1µM*	?	?
O=C(N/N=C(\c1ccccc1)c1cccnc1)c1cc(O)ccc1O	-2.1%	12.8%	2.8%	.	-2.3%	-0.3%
Cc1ccc2nc(C3CCCCC3)[nH]c2c1	?	2.82µM*	9.53µM*	.	1.78µM*	?
O=C(O)c1ccc2c(c1)OCO2	.	.	.	-21.2%	.	.
Cc1ccc(SCC(=O)N2CCOCC2)cc1	?	?	?	11.2µM*	26.1%	?
Cn1ncc(N=Cc2c(O)ccc3ccccc23)c1C(=O)Nc1cccc(Cl)c1	-8.9%	1.6%	-4.3%	-5.7%	0.2%	0.1%
O=C(CCC(=O)N(CC(=O)NC1CCCC1)c1cccc(F)c1)Nc1nccs1	0.0%	1.8%	0.3%	.	2.5%	-7.6%
Fc1ccc(NC(=S)N2CCN(c3ncccn3)CC2)cc1	6.2%	-4.2%	-1.7%	-20.2%	-7.6%	-2.7%
Cc1ccc(Cl)cc1NC(=O)[C@@H]1CCC(=O)N1C1OC(=O)c2ccccc21 (stereo not given in full)	20.2%	6.0%	-7.5%	.	3.5%	0.4%
Cc1ccccc1OCC(=O)Nc1ccc2c(c1)OCCO2	?	2.82µM*	9.53µM*	.	3.55µM*	?
Cc1ccc(C(=O)NCCCc2ccccc2)c(C)c1	?	3.55µM*	8.49µM*	12.6µM*	1.41µM*	16.4µM*
Cc1ccc(OCc2nc(-c3ccccn3)no2)cc1	?	1.41µM*	4.78µM*	8.91µM*	1.12µM*	3.66µM*
COCCNc1nc(C)nc2c1nc(-c1ccccc1)n2CC1CCN(C)CC1	.	.	.	-6.4%	.	.
O=S(=O)(NCc1ccccc1)c1ccccc1Br	0.9%	-2.2%	3.3%	.	-0.3%	-2.3%
Cc1cccc(-n2nnnc2SCC(=O)Nc2cccc(S(N)(=O)=O)c2)c1	?	-2.7%	0.9%	.	1.8%	-2.0%

High-throughput results (PubChem)
